Data as given in PMC12820563, “FoxP3 forms a head-to-head dimer in vivo and stabilizes its multimerization on adjacent microsatellites”.
In all, about 16,000 sequences were measured (“rpm ratio (pull-down/input)”: median about 0.5, highest 2% from about 5.5 on). This excerpt belongs to a sample that is enriched for the highest values.

The sequences below were run against T1, MBP-FoxP3dN (Mus musculus, UniProt Q99JB6 188-423) (assay: PD-seq (MBP pull-down with sequencing); 20 mM Tris-HCl pH 7.5, 100 mM NaCl, 1.5 mM MgCl2, 0.4 uM protein, 0.1 uM dsDNA library, 30 min, room temperature, amylose pull-down; high values mean tight binding). Conditions: protein: recombinant; tags: His6-MBP; chain copies: 2; dsDNA, one strand shown.
T1 sequence: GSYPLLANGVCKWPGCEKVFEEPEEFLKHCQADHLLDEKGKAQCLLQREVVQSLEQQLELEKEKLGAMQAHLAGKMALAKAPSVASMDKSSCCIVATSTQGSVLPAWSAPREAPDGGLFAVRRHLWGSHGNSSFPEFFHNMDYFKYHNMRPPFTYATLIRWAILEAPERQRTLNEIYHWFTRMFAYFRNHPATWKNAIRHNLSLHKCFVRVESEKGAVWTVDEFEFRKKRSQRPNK
Procedure, shortened: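 Protein and DNA were mixed at 0.4 µM and 0.1 µM and held for 30 min at room temperature in Tris pH 7.5 buffer with NaCl and MgCl2; the protein was a His6-MBP-tagged, N-terminally truncated mouse FoxP3 or FoxP1 fragment from E. coli, and the DNA a Klenow-filled double-stranded degenerate library. Amylose resin captured the complexes, which were washed three times. Binding is read as reads-per-million enrichment of pull-down versus input after Illumina sequencing, with replicates pooled.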
“GATGATTGTTCTCCCAGCTGATGAATTGTTTTCGTCGAGTAAACAAATTTTCCTAATCTTTCTGTTCAAGCGCCATCTAC” was tested, and the binding signal was 3.95 RPM ratio (pull-down/input). For “GATGATTGTTCTCCCAGCTGATGAATTTGTCATCTCGAGTAAACAAATTTTCCTAATCTTTCTGTTCAAGCGCCATCTAC”, the binding signal was 6.03 RPM ratio (pull-down/input). In the case of “GATGATTGTTCTCCCAGCTGATGAATTTTCCTTCTCGAGTAAACAAATTTTCCTAATCTTTCTGTTCAAGCGCCATCTAC”, the binding signal is reported as 0.258 RPM ratio (pull-down/input). For “GATGATTGTTCTCCCAGCTGATGAATTTCAACGCTCGAGTAAACAAATTTTCCTAATCTTTCTGTTCAAGCGCCATCTAC”, the binding signal was 0.363 RPM ratio (pull-down/input). “GATGATTGTTCTCCCAGCTGATGAATTAGACTCCTCGAGTAAACAAATTTTCCTAATCTTTCTGTTCAAGCGCCATCTAC” was tested, and the binding signal was 0.422 RPM ratio (pull-down/input). With “GATGATTGTTCTCCCAGCTGATGAATTATTTGACTCGAGTAAACAAATTTTCCTAATCTTTCTGTTCAAGCGCCATCTAC” the binding signal was 0.481 RPM ratio (pull-down/input). With “GATGATTGTTCTCCCAGCTGATGAATTTGCCCTGTCGAGTAAACAAATTTTCCTAATCTTTCTGTTCAAGCGCCATCTAC” the binding signal was 0.487 RPM ratio (pull-down/input). In the case of “GATGATTGTTCTCCCAGCTGATGAATTTATTTAGTCGAGTAAACAAATTTTCCTAATCTTTCTGTTCAAGCGCCATCTAC”, the binding signal is reported as 5.5 RPM ratio (pull-down/input). In the case of “GATGATTGTTCTCCCAGCTGATGAATTTTGGGCATCGAGTAAACAAATTTTCCTAATCTTTCTGTTCAAGCGCCATCTAC”, the binding signal is reported as 0.782 RPM ratio (pull-down/input). “GATGATTGTTCTCCCAGCTGATGAATTTTATGTATCGAGTAAACAAATTTTCCTAATCTTTCTGTTCAAGCGCCATCTAC” was tested, and the binding signal was 3.53 RPM ratio (pull-down/input). “GATGATTGTTCTCCCAGCTGATGAATTAGAGCCCTCGAGTAAACAAATTTTCCTAATCTTTCTGTTCAAGCGCCATCTAC” was tested, and the binding signal was 0.358 RPM ratio (pull-down/input). For “GATGATTGTTCTCCCAGCTGATGAATTGGTAGCTTCGAGTAAACAAATTTTCCTAATCTTTCTGTTCAAGCGCCATCTAC”, the binding signal was 0.798 RPM ratio (pull-down/input). “GATGATTGTTCTCCCAGCTGATGAATTTGTCATTTCGAGTAAACAAATTTTCCTAATCTTTCTGTTCAAGCGCCATCTAC” was tested, and the binding signal was 5.68 RPM ratio (pull-down/input). For “GATGATTGTTCTCCCAGCTGATGAATTTGGTGAGTCGAGTAAACAAATTTTCCTAATCTTTCTGTTCAAGCGCCATCTAC”, the binding signal was 0.814 RPM ratio (pull-down/input). For “GATGATTGTTCTCCCAGCTGATGAATTCTCCCGTTCGAGTAAACAAATTTTCCTAATCTTTCTGTTCAAGCGCCATCTAC”, the binding signal was 0.247 RPM ratio (pull-down/input). In the case of “GATGATTGTTCTCCCAGCTGATGAATTCCCCCACTCGAGTAAACAAATTTTCCTAATCTTTCTGTTCAAGCGCCATCTAC”, the binding signal is reported as 0.253 RPM ratio (pull-down/input). In the case of “GATGATTGTTCTCCCAGCTGATGAATTTTATTTGTCGAGTAAACAAATTTTCCTAATCTTTCTGTTCAAGCGCCATCTAC”, the binding signal is reported as 6.21 RPM ratio (pull-down/input). In the case of “GATGATTGTTCTCCCAGCTGATGAATTGAATGACTCGAGTAAACAAATTTTCCTAATCTTTCTGTTCAAGCGCCATCTAC”, the binding signal is reported as 0.545 RPM ratio (pull-down/input). In the case of “GATGATTGTTCTCCCAGCTGATGAATTATTCAGATCGAGTAAACAAATTTTCCTAATCTTTCTGTTCAAGCGCCATCTAC”, the binding signal is reported as 0.24 RPM ratio (pull-down/input). “GATGATTGTTCTCCCAGCTGATGAATTGTATTTCTCGAGTAAACAAATTTTCCTAATCTTTCTGTTCAAGCGCCATCTAC” was tested, and the binding signal was 2.06 RPM ratio (pull-down/input). In the case of “GATGATTGTTCTCCCAGCTGATGAATTGGTTTATTCGAGTAAACAAATTTTCCTAATCTTTCTGTTCAAGCGCCATCTAC”, the binding signal is reported as 4.04 RPM ratio (pull-down/input).
